Reference: PubChem BioAssay AID778 (Sanford-Burnham Center for Chemical Genomics, 2007)
The whole screen tested about 96,000 compounds, of which about 20,000 (21%) were called active. A selection follows. Unmarked numbers belong to inactive results.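 How the source made its calls: active means CYP2C19 inhibition above a set limit at 5 µM in the primary screen (cut at about 50% in these data); inactive means the rest.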

These compounds were tested against Cytochrome P450 2C19 (Homo sapiens) (UniProt P33261) (assay: blockers of cytochrome P450 2C19 activity – biochemical, luminescence, ADME assay, primary screen (AID 778;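 further: plate controls were negative control wells for no effect and 2.5 mM tranylcypromine positive control for full effect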)). Details: CYP2C19 Supersomes, luciferin-H EGE luminescence, 30 min; at 5 µM; stronger effect = higher value.
Cytochrome P450 2C19 (Homo sapiens), sequence (P33261 whole entry, looked up): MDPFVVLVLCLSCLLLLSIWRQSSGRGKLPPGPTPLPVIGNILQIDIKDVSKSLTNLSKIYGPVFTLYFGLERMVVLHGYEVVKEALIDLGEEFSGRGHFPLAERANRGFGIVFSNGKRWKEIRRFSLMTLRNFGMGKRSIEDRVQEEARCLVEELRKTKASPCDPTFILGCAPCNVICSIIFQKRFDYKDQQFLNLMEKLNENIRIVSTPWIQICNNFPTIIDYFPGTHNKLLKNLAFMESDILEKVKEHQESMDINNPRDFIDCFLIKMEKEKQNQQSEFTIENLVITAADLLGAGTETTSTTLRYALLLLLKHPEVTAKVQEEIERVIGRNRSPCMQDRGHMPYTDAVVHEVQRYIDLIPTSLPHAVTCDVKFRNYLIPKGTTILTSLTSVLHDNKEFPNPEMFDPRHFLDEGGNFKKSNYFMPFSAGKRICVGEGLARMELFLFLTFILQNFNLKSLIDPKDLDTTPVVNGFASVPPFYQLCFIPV
`Cc1nn(-c2ncc(C(F)(F)F)cc2Cl)c(=O)n1-c1ccccc1` showed an inhibition of 23.9%. Work on `CN(CC(=O)Nc1cccc2c1CCCC2)S(=O)(=O)c1ccc(Cl)cc1` yielded an inhibition of -15.4%. In the case of `COC(=O)C(NC(=O)c1ccc(OC)cc1)(Nc1ncc(S(=O)(=O)c2ccc([N+](=O)[O-])cc2)s1)C(F)(F)F` (stereo unspecified), the inhibition is reported as 33.8%. `COc1ccc(NC(=O)Nc2cccc3cccnc23)cc1` showed an inhibition of 31%. In the case of `Clc1ccc2c(c1)C1=C(C(c3ccncc3)O2)C(c2ccc(Br)cc2)n2ncnc2N1` (stereo unspecified), the inhibition is reported as 86.1% (active). Compound `O=P(c1ccc2c(c1)OCCO2)(N1CCOCC1)N1CCOCC1` has an inhibition of 21.2%. `CC(Sc1nncn1C)C(=O)Nc1ccccc1-c1ccccc1` (stereo unspecified) gave an inhibition of 9.5%. For `CC(C)Oc1ccc(Oc2ccc(C(F)(F)F)cn2)cc1`, the inhibition was 23.2%. With `O=C(Nc1cccc(Cl)c1)OCc1ccccn1` the inhibition was 27.1%. Work on `COc1ccccc1CNC(=O)C1CCN(c2nc3ccccc3o2)CC1` yielded an inhibition of 3.5%. `CC(=O)Nn1cc2c(=O)n(C)c(=O)n(C)c2c1` showed an inhibition of -4.8%. In the case of `COc1cc(C2C3C(=O)N(c4ccccc4)C(=O)C3ON2c2ccccc2)ccc1O` (stereo unspecified), the inhibition is reported as 58.5% (active). `COC(=O)C1=C(C)NC2=C(C(=O)c3ccccc32)C1c1ccc(-c2ccc(C(=O)O)cc2)o1` (stereo unspecified) was tested, and the inhibition was 44.5%. `COc1ccc(S(=O)(=O)Nc2ccc3c(c2)OCO3)cc1Cl` was tested, and the inhibition was 100% (active). `c1ccc(COc2nsnc2N2CCOCC2)cc1` was tested, and the inhibition was 98.5% (active). Work on `Cc1cc(C(F)(F)F)nn1-c1nc(-c2ccco2)cc(C(F)(F)F)n1` yielded an inhibition of 2.2%. `CN(C)Cc1ccccc1C1(O)c2ccccc2CSc2ccccc21` (stereo unspecified) was tested, and the inhibition was 67.5% (active). For `CCOc1ccccc1Oc1cn[nH]c1-c1ccc(OC)cc1O`, the inhibition was 100% (active). In the case of `CCN(CC(=O)Nc1ccc2c(c1)OCCO2)Cc1cc(=O)oc2cc(C)c(C)cc12`, the inhibition is reported as 88.4% (active). With `O=c1c2ccccc2nc2n1C1(CCCCC1)Cc1ccccc1-2` the inhibition was 74.3% (active). Work on `Fc1ccc(-c2ccc(-c3nn4c(-c5ccco5)nnc4s3)o2)cc1` yielded an inhibition of 47.8%. For `CC(=O)c1cc(-c2ccccc2)[nH]c1N1CCCC1`, the inhibition was 10.4%. Compound `O=c1[nH]c2c(c(=O)n1Cc1ccccc1)CCC2` has an inhibition of -3.7%. For `CCCCSc1nc2c(c(=O)n1CC)SC(C)C2` (stereo unspecified), the inhibition was 42%. With `COc1ccccc1-c1nc(C(F)(F)F)c(OC)o1` the inhibition was -4.3%. `Cc1[nH]nc(-c2ccc(OCc3cnn(-c4ccccc4)c3)cc2O)c1Oc1ccc(Cl)cc1` was tested, and the inhibition was 20.9%. With `Cc1ccc(-n2ncc3c(Nc4cccc(C(=O)O)c4)ncnc32)cc1` the inhibition was -20%. With `CCC1SC2=NCCN2C1(O)c1ccc(Cl)cc1` (stereo unspecified) the inhibition was 94.6% (active). For `CNC(=O)CSc1nnc(CCc2ccccc2)n1-c1ccccc1`, the inhibition was -8.1%. In the case of `CCOC(=O)C1(S(=O)(=O)c2ccc(Cl)cc2)CCN(Cc2ccccc2)CC1`, the inhibition is reported as 42.5%. `O=c1nc2s/c(=C\c3ccco3)c(=O)n2nc1Cc1ccccc1` gave an inhibition of -5.5%. With `NC(=O)Cn1c(=O)oc2ccccc21` the inhibition was -6.4%. `Cc1cc(-c2cccs2)nc(-n2cccc2)n1` gave an inhibition of 4.9%. For `COCCNC(=O)COc1ccc(C)c(C)c1`, the inhibition was -3.5%. In the case of `COc1ccc(C(F)(F)F)cc1N/C=C\c1nnnn1-c1ccc(C)cc1`, the inhibition is reported as 40.8%. In the case of `CCc1nnc(NC(=O)CCC(=O)NCc2ccccc2OC)s1`, the inhibition is reported as -8%. With `COc1ccccc1-c1n[nH]c2c1[C@H](C)CC[C@H]2C(C)C` the inhibition was 21%. `COc1cc(C2C(C(=O)c3ccc(C)o3)=C(O)C(=O)N2CCc2ccccc2)ccc1O` (stereo unspecified) showed an inhibition of -1.7%. Compound `CCC1(C)Cc2c(sc3[nH]c(=S)n(Cc4ccccc4)c(=O)c23)CO1` (stereo unspecified) has an inhibition of 9.8%. With `COc1ccc(-n2c(SCC(=O)Nc3ccc4c(c3)OCO4)nnc2C(C)N2CCCCC2)cc1` (stereo unspecified) the inhibition was 16.9%. For `Cn1c(Cc2csc(N)n2)nnc1SC/C=C/c1ccccc1`, the inhibition was 61.6% (active). Work on `O=C(CN1C(=O)C2C3C=CC(C3)C2C1=O)NCCc1ccccc1Cl` (stereo unspecified) yielded an inhibition of 23.5%. Compound `Fc1ccc2nc(Nc3nc4c(s3)CCCC4)sc2c1` has an inhibition of -8.1%. With `c1ccc2[nH]c(-c3nc4ccccc4[nH]3)nc2c1` the inhibition was 53.1% (active). `Cc1cc(C)c2cc(CN(Cc3cccs3)Cc3nnnn3CC3CCCO3)c(=O)[nH]c2c1` (stereo unspecified) was tested, and the inhibition was 84.5% (active). Compound `O=C(CSc1nc2c(cnn2-c2ccc(F)cc2)c(=O)[nH]1)N1CCCCCC1` has an inhibition of 2.3%. With `CCOc1ccc(S(=O)(=O)N(CC(=O)O)c2ccccc2)cc1` the inhibition was 2.3%. `O=C(Nc1nnc(CCOCCOCCc2nnc(NC(=O)c3ccco3)s2)s1)c1ccco1` was tested, and the inhibition was 0.8%. With `O=C(Cn1cc(C(=O)c2cccs2)c2ccccc21)NCc1cccs1` the inhibition was 91.3% (active). In the case of `CCCS(=O)(=O)N1CCN(C(=O)c2cccs2)CC1`, the inhibition is reported as 11%. `Cc1cccc(C)c1N1CCN(S(=O)(=O)N2CCOCC2)CC1` gave an inhibition of 22.7%. Work on `COc1ccc(-c2nn(-c3ccccc3)cc2C(=O)Nc2nc(CC(C)=O)ns2)cc1` yielded an inhibition of -1%. Compound `CC(Oc1ccc(Cl)cc1)C(=O)OCC(=O)Nc1ncc(Cl)cc1Cl` (stereo unspecified) has an inhibition of 24.2%. Work on `Cc1ccc(-n2nc(N)c3c(=O)oc(N(C)C)nc32)cc1` yielded an inhibition of 17.8%. `CC(C)(O)C(=O)NN(C(=O)c1ccccc1)c1cccc(Br)c1` was tested, and the inhibition was 2.5%. For `Cn1c(=NC(=O)CSCC(=O)N2CCOCC2)sc2ccccc21`, the inhibition was 46.6%. Work on `CC1(C)CC(=O)c2cc(OCC(=O)NCC3CCCO3)ccc2O1` (stereo unspecified) yielded an inhibition of 16.2%. In the case of `CCn1c(NCCc2ccc(OC)c(OC)c2)nc2c1c(=O)n(C)c(=O)n2C`, the inhibition is reported as 1.8%. In the case of `CCCc1nc(N)nc2c1C(=O)CC(C)(C)C2`, the inhibition is reported as 7.6%. `CN(C)c1ccc(NC(=S)N(CCc2ccccc2)C2CC(=O)N(c3c(Cl)cccc3Cl)C2=O)cc1` (stereo unspecified) gave an inhibition of 13.4%. Compound `COCCn1c(CN2CCC(Cc3ccccc3)CC2)nc2c1c(=O)n(C)c(=O)n2C` has an inhibition of 49.4%. `O=C1CSC(c2ccccc2)N1c1nc(-c2ccc(Cl)cc2Cl)cs1` (stereo unspecified) gave an inhibition of -2.8%. `Cc1ccc2oc(=O)c3cnn(CC(=O)N(Cc4ccco4)C4CCCCC4)c3c2c1` was tested, and the inhibition was 7.4%. Work on `COCc1cc(=O)[nH]c2cc(NC(=O)C(F)(F)F)c(C)cc12` yielded an inhibition of 0.8%. With `COCCn1c(C)cc(C(=O)CSc2ncnc3sc4c(c23)CCC4)c1C` the inhibition was 57.5% (active). For `O=C(NCCN1CCOCC1)[C@H](Cc1ccccc1)N1C(=O)c2ccccc2C1=O`, the inhibition was -8.6%.
